Source: PubChem BioAssay AID1159580 (chemical genetic matrix, 2015)
Hit rate of the full screen: of about 5,500 compounds, about 2,000 (36%) were called active. Inconclusive results (about 18%) are left out. Cut-off read from the data, not from the text of the source: active = normalized growth mostly below about 0.91 (no sharp cut-off); inconclusive = no clear call, values can overlap the other calls; inactive = mostly above about 0.92. The list shows a part of the results.

Assay: chemical genetic growth profiling, strain panel (AID 1159580);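 note: tested at 20 µM; growth read once vehicle control cultures reached saturation at 30 °C; 1 = growth at the plate median or of vehicle wells; lower values mean less growth of the strain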
Settings: S. cerevisiae deletion strains, growth OD

Measured: normalized growth

c1ccc2c(N3CCNCC3)cccc2c1
inactive: locus YAL040C, strain CLN3, hits give low values 1.03 | locus YCL061C, strain MRC1 (second series), hits give low values 1 | locus YDR150W, strain NUM1, hits give low values 0.994 | locus YDR363W, strain ESC2, hits give low values 0.999 | locus YER002W, strain NOP16, hits give low values 1.01 | locus YGR078C, strain PAC10, hits give low values 0.993 | locus YGR229C, strain SMI1, hits give low values 1.02 | locus YMR307W, strain GAS1, hits give low values 0.99 | locus YNL153C, strain GIM3, hits give low values 0.991 | locus YNL175C, strain NOP13, hits give low values 1.01 | locus YNL197C, strain WHI3, hits give low values 0.997 | locus YNL224C, strain SQS1, hits give low values 1.01 | locus YNL322C, strain KRE1, hits give low values 1.01 | locus YOR083W, strain WHI5 (second series), hits give low values 1 | locus YPL055C, strain LGE1, hits give low values 1.02 | locus YPL241C, strain CIN2, hits give low values 1
